PubChem BioAssay (NCI)
The panel holds about 79,000 compounds, 15% with a hit somewhere; the sample as a whole holds those more often. Cut-off read from the data, not from the text of the source: active = growth inhibition above about 70%; inactive = the rest.

Key:
[1] = NCI Yeast Anticancer Drug Screen. Data for the rad50 strain (AID 155);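 note: 0% = growth of vehicle-only cultures of the same strain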; settings: S. cerevisiae rad50 strain growth inhibition; at 50.0 µM; stronger effect = higher value
How it was run: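 Readout: growth inhibition relative to vehicle-treated cultures. Compound exposure was carried out in a genetically defined yeast strain deficient in DNA damage repair.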

[2] = NCI Yeast Anticancer Drug Screen. Data for the mec2-1 strain (AID 157); settings: S. cerevisiae mec2-1 strain, at 50.0 µM, stronger effect = higher value
How it was run: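 Vehicle-treated cultures served as reference for growth inhibition of compound-exposed mec2-1 yeast.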

[3] = NCI Yeast Anticancer Drug Screen. Data for the sgs1 mgt1 strain (AID 161);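 note: 0% = growth of cultures given vehicle only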; settings: S. cerevisiae sgs1 mgt1 strain, at 50.0 µM, stronger effect = higher value
How it was run: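 Genetically altered yeast, compound exposure, growth inhibition relative to vehicle.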

[4] = NCI Yeast Anticancer Drug Screen. Data for the cln2 rad14 strain (AID 165);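 note: 0% = growth equal to vehicle treated cultures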; settings: S. cerevisiae cln2 rad14 strain, at 50.0 µM, stronger effect = higher value
How it was run: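 Each compound was tested on cln2 rad14 yeast. Inhibition of growth was calculated against vehicle-exposed controls.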

[5] = NCI Yeast Anticancer Drug Screen. Data for the bub3 strain (AID 167); settings: S. cerevisiae bub3 mutant strain, at 50.0 µM, stronger effect = higher value
How it was run: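 Readout: yeast growth inhibition, expressed relative to vehicle-only wells. The test organism is a mutant strain from a panel with lesions in DNA repair or checkpoint genes.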

[6] = NCI Yeast Anticancer Drug Screen. Data for the mlh1 rad18 strain (AID 175); settings: S. cerevisiae mlh1 rad18 strain growth inhibition; at 50.0 µM; stronger effect = higher value
How it was run: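 Vehicle-treated cultures served as the reference for growth inhibition in a yeast strain carrying DNA damage repair alterations exposed to each compound.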

Measured: growth inhibition

CC(C)C(=O)Nc1nc2c(ncn2C2OC(CO)C(O)C2O)c(=O)[nH]1 (stereo unspecified)
inactive: [1] 5.9% | [2] -23.6% | [3] -22.3% | [4] 8.15% | [5] -5.75% | [6] -4.15%

O=C(O)c1ccc(Br)cc1
inactive: [1] 5.1% | [2] -6.05% | [3] 2.8% | [4] -25.2% | [5] 9.8% | [6] 0%

CCCCCCCOC(C)=O
inactive: [1] 14.8% | [2] -11.8% | [3] 11.3% | [4] -16.2% | [5] -3% | [6] 21.6%

NC(=O)/N=N/C(N)=O
inactive: [1] 10.8% | [2] -1.05% | [3] 13.6% | [4] 15.2% | [5] 21.1% | [6] 27.7%

Cc1cccc(C)c1Nc1ncnc2c1cnn2C
inactive: [1] -11.6% | [2] -12.5% | [3] -1.2% | [4] -6.55% | [5] 9.95% | [6] -13.9%

CNC(=O)c1ccccc1C(=O)c1ccccc1OC
inactive: [1] 7.5% | [2] -11.7% | [3] -3.05% | [4] -25.1% | [5] 17.4% | [6] 2.15%

Cc1cccc(-c2nc3sc(-c4cccc(C)n4)nc3s2)n1
inactive: [1] -9.7% | [2] 3.05% | [3] -13.3% | [4] -29.6% | [5] 4.05% | [6] -16.3%

COc1cc2cccc(N=Cc3ccccc3Cl)c2cc1OC
inactive: [1] -8.7% | [2] -7.4% | [3] -11.3% | [4] 27.9% | [5] 8.55% | [6] -3.8%

COc1ccc(C2C(Cl)C(=O)N2NC(=O)c2ccccc2O)cc1 (stereo unspecified)
inactive: [1] -27.2% | [2] -17.4% | [3] -38.1% | [4] -1.45% | [5] -4.6% | [6] -34.8%

O=C(OCCCCCCCCOC(=O)c1ccc([N+](=O)[O-])cc1)c1ccc([N+](=O)[O-])cc1
inactive: [1] 14.6% | [2] 2.15% | [3] 12.2% | [4] 4.1% | [5] -5.4% | [6] 5.9%

O=S1(=O)CCCCc2ccccc21
inactive: [1] 7.35% | [2] -0.75% | [3] 3.75% | [4] -9.35% | [5] 1.85% | [6] -23.2%

COc1ccc2c(ccc3[nH]c4c(C)cnc(NCCCN)c4c32)c1
inactive: [1] -39.6% | [2] -31.8% | [3] -29.3% | [4] -15.1% | [5] -17.4% | [6] -39.8%

CCOC(=O)c1ccc(NC(=O)Nc2cccc(Cl)c2)cc1
inactive: [1] -4.2% | [2] 34.5% | [3] 50% | [4] -17.9% | [5] 25.4% | [6] 23.9%

OCC1OC(n2cnc3c([Se]Cc4ccccn4)ncnc32)C(O)C1O (stereo unspecified)
inactive: [1] 40% | [2] -0.6% | [3] 32% | [4] -3.75% | [5] -3.4% | [6] 7.5%

Cc1ccc([N+](=O)[O-])c2c(NCCNC(=O)Cn3ccnc3[N+](=O)[O-])ccnc12
inactive: [1] 15.8% | [2] 4.3% | [3] 8.25% | [4] -0.7% | [5] 16.4% | [6] 12.3%

C[n+]1ccc(CCC(=O)Nc2ccccc2)cc1
inactive: [1] 3.65% | [2] 24.3% | [3] -4.35% | [4] 0.3% | [5] 25.6% | [6] 3%

CC(=O)/C(=C\c1ccc([N+](=O)[O-])cc1)C(=O)CCN(C)C
inactive: [1] 5.25% | [2] 28.1% | [3] 34.9% | [4] -5.3% | [5] 13.4% | [6] -41.2%

COC1OC(CO)C(O)C(NC(=O)OCc2ccccc2)C1O (stereo unspecified)
inactive: [1] 2.6% | [2] -1.7% | [3] 3.05% | [4] -46.1% | [5] 1.1% | [6] -13.4%

O=C(O)c1ccccc1SC(Sc1ccccc1C(=O)O)c1cccs1
inactive: [1] 12.4% | [2] -9.65% | [3] 3.75% | [4] -4.55% | [5] 6.25% | [6] 4%

COc1ccc(C(=O)/C=c2/c(CC(=O)c3ccc(OC)cc3)nc3nnc(N)n23)cc1
inactive: [1] 15.5% | [2] -4.05% | [3] -6.25% | [4] 21.9% | [5] 1.45% | [6] 8.6%

COC(=O)C(C(=O)C(=O)Nc1ccc([N+](=O)[O-])cc1[N+](=O)[O-])c1nc2ccc(Cl)cc2[nH]c1=O (stereo unspecified)
inactive: [1] 10.2% | [2] 10.6% | [3] 39% | [4] 20.2% | [5] 12.5% | [6] 25.5%

COc1c(C(=O)O)[nH]c(=O)[nH]c1=O
inactive: [1] 4.85% | [2] -30.1% | [3] 5.8% | [4] -5.65% | [5] -14.3% | [6] -5.5%

C=C1CN2CCc3c([nH]c4ccccc34)C2CC1CC(=O)N(C)C (stereo unspecified)
inactive: [1] -33.5% | [2] -26.7% | [3] -24.4% | [4] -1.15% | [5] -32% | [6] -9.65%

NC(CCC(=O)Nc1cccc2ccccc12)C(=O)O (stereo unspecified)
inactive: [1] 27.6% | [2] 1.65% | [3] 16.5% | [4] 12.4% | [5] 17.2% | [6] -3.15%

CN(C)CCC(CCN(C)C)=NOC(=O)c1ccccc1
inactive: [1] -5.45% | [2] -20.2% | [3] 10.1% | [4] 8.55% | [5] 21.4% | [6] 15.6%

COC(=O)Cc1c(C(C)=O)[nH]c2ccccc12
inactive: [1] 19.5% | [2] 9.2% | [3] 4.35% | [4] 20.6% | [5] 4.25% | [6] 13.1%

CC1(C2(C)SCCS2)SCCS1
inactive: [1] 11.2% | [2] 2.9% | [3] -1% | [4] 11.2% | [5] -8.55% | [6] 10.5%

CCOP(=O)(OCC)/C(C#N)=C\c1ccc(OC(C)=O)cc1
inactive: [1] -6.15% | [2] -30.1% | [3] -9% | [4] 23.5% | [5] -25.6% | [6] -31.9%

CCC(O)C1CCCCN1 (stereo unspecified)
inactive: [1] -20.8% | [2] -7% | [3] -12.2% | [4] -4.05% | [5] -17.5% | [6] -11.2%

CCCCCCCC/C=C/CCCCCC1CCCC(C)N1 (stereo unspecified)
inactive: [1] 26.9% | [2] -20.6% | [3] 2.3% | [4] 3.65% | [5] -11.2% | [6] -2.55%

COc1ccc(C(=O)C(c2ccccc2)c2ccccc2)cc1
inactive: [1] 6.65% | [2] 1.95% | [3] -13.2% | [4] 4.35% | [5] 9.25% | [6] 6%

Cc1ccc(N)c(C(O)(C(F)(F)F)C(F)(F)F)c1
inactive: [1] -5.7% | [2] 1.5% | [3] 12.5% | [4] 15.6% | [5] 16.6% | [6] 16.6%

CC(C)(C#N)OC(=O)c1cccc(C(=O)OC(C)(C)C#N)c1Sc1ccccc1
inactive: [1] 41.8% | [2] -2.6% | [3] -7.25% | [4] 7.55% | [5] -2% | [6] -1.55%

CC(C)(C)c1ccc(SCC#CCOc2ccc(Cl)cc2)cc1
inactive: [1] -6.2% | [2] 4.2% | [3] -4.8% | [4] -23.6% | [5] -7.3% | [6] -20.4%

Cc1c(/C=N/NC(=O)c2ccc(Cl)cc2)c(=O)n(-c2ccccc2)n1C
inactive: [1] -43% | [2] -20.9% | [3] -53.4% | [4] -32.4% | [5] -52% | [6] -65.2%

Cc1ccc(Cl)cc1N
inactive: [1] 11.8% | [2] 31.1% | [3] 8.25% | [4] -27% | [5] 0.85% | [6] 18.8%

O=C(O)CCCC1CCC2NC(=O)NC2C1 (stereo unspecified)
inactive: [1] 1.55% | [2] 5.15% | [3] -5.45% | [4] 6.4% | [5] 16.5% | [6] -6%

Cn1nnnc1CCO
inactive: [1] -9.45% | [2] 7.05% | [3] -13.4% | [4] -0.55% | [5] 2.9% | [6] -8.55%

O=Cc1ccc(O)c(C(=O)O)c1
inactive: [1] 8.6% | [2] 5.8% | [3] 15.3% | [4] 21.1% | [5] 21.1% | [6] 2%

CCOC(=O)CCCNc1cc(OC)cc2cccnc12
inactive: [1] -7.4% | [2] -23.9% | [3] -2.6% | [4] -48.8% | [5] 19.8% | [6] -8.7%

Cc1ccc(S(=O)(=O)Oc2nc3ccccc3nc2N(S(=O)(=O)c2ccc(C)cc2)S(=O)(=O)c2ccc(C)cc2)cc1
inactive: [1] -9.8% | [2] -1.3% | [3] 1.3% | [4] 10% | [5] 5.95% | [6] 17.7%
